The campaign covered roughly 2,100 compounds. About 650 (31%) were called active. Roughly 16% stayed inconclusive and do not appear here. Calls follow the shape of the dose curve; as a rule, active = well fitted inhibition curve with a large enough effect; inconclusive = small, poorly fitted or top-dose-only effect; inactive = flat fitted curve, though single readings scatter. Some of the results follow. A call without a number means that no potency is given here.
Potency is read from the fitted curve at half-maximal effect.

The test can be described thus: qHTS for inhibitors of Vif-A3G interactions: Cherry picks. Also: nearly all actives have a fitted effect of over 80% in size. Particulars: HeLa A3G-eYFP + Vif (tagged APOBEC3G with the HIV-1 protein that degrades it), 24 h; Potency: eYFP fluorescence increase; series mostly up to 36.9 µM. Summed up: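 Cherry-picked compounds tested at several concentrations on A3G-eYFP/Vif HeLa cells for 24 hours; loss of Vif-driven degradation read as eYFP fluorescence by cytometric plate imaging, 488 nm excitation, 500-530 nm emission.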
(In general: In qHTS, concentration-response curves come from the screen itself.)
In the case of `CN(C)c1ccc(/C=C2\SC(N3CCCCC3)=NC2=O)cc1`, the Potency is 23.1 µM (active).

With `COC(=O)CCC(=O)NC(=S)Nc1sc(C)c(C)c1C(N)=O`, the Potency entry was “inactive”.

As to `Cc1c(NC(=O)c2csc3c2CCCC3)c(=O)n(-c2ccccc2)n1C`, the Potency entry is “inactive”.

With `CN1CCC(OC(=O)c2cc3cc(Cl)cc(Cl)c3oc2=O)CC1`, the Potency entry is “inactive”.

Turning to `COc1cc2ccccc2cc1C(=O)N/N=C/c1cccnc1`, the Potency result was “inactive”.

Take `CCOC(=O)c1sc2cc([N+](=O)[O-])cc(SCC(C)C)c2c1N`: the Potency was 2.91 µM (active).

Turning to `COc1cc(OC)cc(C(=O)N/N=C/c2ccc(OC)c(COc3ccc4ccccc4c3)c2)c1`, the Potency result is “inactive”.

On to `COc1cc(C(=O)NCCOc2cc(C)cc(C)c2)cc(OC)c1OC`, for which the Potency entry is “inactive”.

Regarding `CCOC(=O)Cc1csc(NC(=O)c2sc3nc4c(C)cc(C)cc4cc3c2N)n1`, the Potency is 20.6 µM (active).

As to `CCOC(=O)N1CCc2c(sc3c2C(=O)NC(c2ccc(N(C)C)cc2)N3)C1` (stereo unspecified), the Potency was 20.6 µM (active).

With `CCN(CC)c1ccc(NC(=O)c2cccc(F)c2)c(C)c1`, the Potency entry is “inactive”.

Regarding `CCc1ccc(/C=N/NC(=O)c2cc(-c3ccncc3)nc3ccccc23)s1`, the Potency entry was “inactive”.

Consider `CCOc1cc(N(CC)CC)ccc1/C=C(/C#N)c1nc2ccccc2[nH]1`, for which the Potency was 4.61 µM (active).

In the case of `COc1ccc(Cl)cc1NC(=O)CN(C)CC(=O)Nc1ccccc1N1CCOCC1`, the Potency result was “inactive”.

`COc1ccccc1NC(=O)C1=C(C)Nc2nc3ccccc3n2C1c1cccs1` (stereo unspecified): the Potency result is “inactive”.

Take `O=C1NC(=Nc2ccccc2Cl)S/C1=C\c1cc([N+](=O)[O-])ccc1O`: the Potency entry is “inactive”.

Turning to `Cc1cc(C)c[n+](-c2nc3ccccc3nc2[N-]S(=O)(=O)c2ccc(Br)s2)c1`, the Potency is 18.4 µM (active).

Turning to `COc1ccc(N/C=C/C(=O)c2sc(-c3ccccc3)nc2C)cc1`, the Potency result is “inactive”.

For `C[C@@H]1O[C@@H](O[C@@H]2C(=O)c3c(O)cc(O)cc3O[C@H]2c2ccc(O)c(O)c2)[C@H](O)[C@H](O)[C@H]1O`, the Potency result is “inactive”.

`C/C(CCc1ccc2c(c1)OCO2)=N\NC(=S)NC(C)C`: the Potency entry was “inactive”.

`COc1ccc(-n2c(O)c(/C=N/NS(=O)(=O)c3ccc(C)c([N+](=O)[O-])c3)c3ccccc3c2=O)cc1OC`: the Potency is 11.6 µM (active).

As to `COc1ccc(C)c(Cn2c(-c3nonc3N)nc3ccccc32)c1`, the Potency result is “inactive”.

Consider `COc1cc(/C=C2\SC(=S)N(NC(=O)c3ccccc3O)C2=O)ccc1O`, for which the Potency was 23.1 µM (active).

As for `Fc1ccc(-c2cnn3c(-c4cccs4)ccnc23)cc1`, the Potency is 12.5 µM (active).

For `N#CC1=C(S)N(c2ccc(F)cc2)C2(CCCCC2)NC1=O`, the Potency entry is “inactive”.

For the compound `Cc1ccc2nc3sc(C(=O)N4CCCc5ccccc54)c(N)c3cc2c1`, the Potency is 14 µM (active).

Take `O=C(NC(=S)Nc1ccc(-c2ccccc2)cc1)c1ccccc1`: the Potency result was “inactive”.

On to `Cc1ccc(Cn2nnc3c(=O)n(CC(=O)NCc4ccccc4)cnc32)cc1`, for which the Potency entry is “inactive”.

For the compound `COc1ccc(S(=O)(=O)NCc2ccccn2)cc1NC(=O)c1ccccc1`, the Potency result is “inactive”.

`CCCCN1C(=O)/C(=C/C=C2/CC(C)(C)CN2C)SC1=S`: the Potency result was “inactive”.

Turning to `O=Cc1sc(Nc2ccccc2)nc1Cl`, the Potency was 23.1 µM (active).

Turning to `CN(Cc1cnn(Cc2ccccc2)c1)C(=O)c1cccc(S(=O)(=O)N2CCOCC2)c1`, the Potency result was “inactive”.

On to `O=C1c2cccc3c(N4CCCCC4)ccc(c23)C(=O)N1c1cccc(O)c1`, for which the Potency result is “inactive”.

Regarding `CC(=O)c1ccc2cccc3c2c1N=CN3C`, the Potency is 15.8 µM (active).

Turning to `CCCC1=Nc2cc(C(=O)NCc3ccco3)ccc2Sc2ccccc21`, the Potency result is “inactive”.

As for `Cc1ccc(NC(=S)N/N=C2\CCCCC2C)cc1` (stereo unspecified), the Potency result was “inactive”.

Regarding `COc1cc(Cn2c3ccc(NC(=O)CCc4ccccc4)cc3c(=O)n2C)ccc1F`, the Potency entry was “inactive”.

Turning to `Cc1cccc(C=Nc2ccccc2C(N)=O)c1`, the Potency entry was “inactive”.

With `COc1ccc(C2=NOC(C(=O)NCc3cccs3)C2)cc1OC` (stereo unspecified), the Potency entry was “inactive”.

Turning to `Cc1c(C(=O)Nc2cccnc2)oc2ccc(Br)cc12`, the Potency result was “inactive”.

In the case of `COc1ccc(OC)c(NC(=O)c2sc3nc(Cc4ccccc4)cc(C(F)(F)F)c3c2N)c1`, the Potency is 4.61 µM (active).

On to `CCOC(=O)C(C)Oc1cccc2c(=O)n(CC(=O)NCc3ccco3)ccc12` (stereo unspecified), for which the Potency result was “inactive”.

Turning to `O=C1/C(=C\c2ccc(O)cc2)SC(=S)N1Cc1ccccc1`, the Potency entry is “inactive”.

Turning to `CC(=O)Nc1cccc(-c2ccnc3c2CC(C)(C(=O)NCc2ccccc2)O3)c1` (stereo unspecified), the Potency entry is “inactive”.

As for `COc1ccc2nccc(/C=C/c3ccc(N(C)C)cc3)c2c1`, the Potency is 18.4 µM (active).

Regarding `Cc1cc(C)c2cc3c(N)c(C(=O)Nc4c(C)[nH]c(=O)[nH]c4=O)sc3nc2c1`, the Potency is 18.4 µM (active).

In the case of `Cc1ccccc1OCC(=O)NNC(=O)Nc1ccc(Cl)cc1`, the Potency result was “inactive”.

For `Cc1cccc(NC(=O)/C(C#N)=C/c2cn(CC(=O)NCc3ccco3)c3ccccc23)c1C`, the Potency result is “inactive”.

As to `CC1=C(C(=O)Nc2cccc(F)c2)C(c2ccsc2)C2=C(CC(C)(C)CC2=O)N1` (stereo unspecified), the Potency entry is “inactive”.

Regarding `COc1ccc(NC(=O)N(Cc2cc3ccc(OC)cc3[nH]c2=O)CC2CCCO2)cc1` (stereo unspecified), the Potency result was “inactive”.

Regarding `CCCc1nc2c(C)cc(Br)cn2c1Cc1ccccc1`, the Potency entry was “inactive”.

With `Cc1[nH]c2ccccc2c1/C=C/c1cc[n+](C)cc1`, the Potency is 4.44 µM (active).

Take `CC[n+]1cc(C)ccc1/C=C/c1ccc(N(C)C)cc1`: the Potency was 14 µM (active).

For `COc1ccccc1C1c2ccc3ccccc3c2Oc2ncn(CCN(C)C)c(=N)c21` (stereo unspecified), the Potency entry was “inactive”.

Regarding `CC1(C(=O)NCc2ccccc2)Cc2c(-c3ccc(C(N)=O)cc3)ccnc2O1` (stereo unspecified), the Potency entry was “inactive”.

Consider `Oc1ccc(C2=NNC(=NCc3ccc4c(c3)OCO4)SC2)c(O)c1`, for which the Potency entry was “inactive”.

As for `CCn1nc(-c2ccccc2)c2nc3ccccc3nc21`, the Potency was 16.4 µM (active).

Take `COc1ccc(OC)c(S(=O)(=O)N/N=C\c2cn(CC(N)=O)c3ccccc23)c1`: the Potency result is “inactive”.

`CCN(c1ccc(NC(=O)CCc2nc3sc4c(c3c(=O)[nH]2)CCCC4)cc1)C(C)C`: the Potency entry is “inactive”.

Take `Cc1ccc(-c2nc(SCCOc3ccccc3C)n3[nH]c(=O)cc3n2)cc1`: the Potency result is “inactive”.

Turning to `O=C(Nc1nc2ccc(S(=O)(=O)N3CCCC3)cc2s1)C1CCCCC1`, the Potency result is “inactive”.

On to `Cc1cc(-c2ccccc2)nc(N/N=C/c2ccccc2F)n1`, for which the Potency entry was “inactive”.

On to `O=C(Nc1ccc(Cl)cn1)c1cccc(S(=O)(=O)N2CCCCCC2)c1`, for which the Potency result is “inactive”.

With `CCCn1nnc(NC(=S)NC(=O)c2ccccc2OC)n1`, the Potency result was “inactive”.

As to `CC(C)c1ccc(NC(=O)Nc2cnccn2)cc1`, the Potency result was “inactive”.

As for `CN(C)C=Nc1c(Br)cc(Br)c2nonc12`, the Potency is 9.2 µM (active).

In the case of `CCOc1ncccc1C(=O)NCc1ccc(OC)cc1`, the Potency result was “inactive”.

On to `COc1ccc2nc3ccccc3nc2c1NC(=O)c1ccc(Br)cc1`, for which the Potency is 14.6 µM (active).

Turning to `COc1cc(C(=O)Nc2ccc(C)cc2)c2ccccc2n1`, the Potency entry was “inactive”.

Regarding `CCc1ccc(N=Nc2ccc(O)c3[nH]cnc23)cc1`, the Potency was 13 µM (active).

Turning to `Cc1ccccc1OCCc1c(C)[nH]c(=S)[nH]c1=O`, the Potency result is “inactive”.

Take `Nc1c(N(CCC2=CCCCC2)C(=O)c2ccc([N+](=O)[O-])o2)c(=O)[nH]c(=O)n1Cc1ccccc1`: the Potency is 18.4 µM (active).

Take `O=C(NCCN1C(=O)S/C(=C\c2ccc(OC(F)F)cc2)C1=O)c1cnccn1`: the Potency entry was “inactive”.

Turning to `Cc1cccc(C(=O)NC(=S)N2CCc3ccccc3C2)c1`, the Potency entry was “inactive”.

`N#Cc1c(Nc2ccccc2)[n+]([O-])c2ccc(Cl)cc2[n+]1[O-]`: the Potency entry is “inactive”.

On to `CCc1cc(/C=C/c2ccnc3ccccc23)ccc1N(C)C`, for which the Potency is 18.4 µM (active).

Turning to `N=c1n(CC(=O)c2ccc([N+](=O)[O-])cc2)c2ccccc2n1Cc1ccccc1`, the Potency is 18.4 µM (active).

`N#Cc1c(C(F)(F)F)cc(-c2cccs2)nc1SCC(=O)Nc1cccc(C(F)(F)F)c1`: the Potency was 18.4 µM (active).

Take `COc1ccc2c(C)cc(SCC#N)nc2c1`: the Potency was 18.4 µM (active).

On to `CC(=O)Nc1cccc(-c2ccnc3c2CC(C(=O)Nc2ccc(Cl)cc2)O3)c1` (stereo unspecified), for which the Potency entry is “inactive”.

In the case of `Cc1ccc(NC(=O)c2ccc(NCC3CCCO3)c([N+](=O)[O-])c2)cc1Cl` (stereo unspecified), the Potency is 16.4 µM (active).

Turning to `O=C(Nc1ncc(Cc2ccc(SC(F)F)cc2)s1)c1ccccc1`, the Potency entry was “inactive”.

Consider `CCc1cccc2c(C(O)c3c[nH]c4ccccc34)c[nH]c12` (stereo unspecified), for which the Potency was 20.6 µM (active).

Consider `CCC(=O)Nc1nonc1-c1nc2ccccc2n1Cc1ccccc1`, for which the Potency entry is “inactive”.

Regarding `C=CCN1C=CC(=CC=C(C#N)C#N)C=C1`, the Potency was 14 µM (active).

As to `Cn1cc(/C=C2\SC(=S)N(NC(=O)c3cccc(Cl)c3)C2=O)c2ccccc21`, the Potency is 3.66 µM (active).

With `Cc1ccc2nccc(/C=C/c3ccc(N(C)C)cc3)c2c1`, the Potency was 16.4 µM (active).

With `CC(=O)c1sc2nc(-c3cccs3)cc(C(F)(F)F)c2c1N`, the Potency was 7.31 µM (active).

Consider `COc1ccc(S(=O)(=O)Nc2cc(Sc3ncn[nH]3)c(O)c3ccccc23)cc1`, for which the Potency entry is “inactive”.

In the case of `N#CC1=C(N)Oc2cc(N)ccc2C1c1cccc(F)c1` (stereo unspecified), the Potency result is “inactive”.

As to `Cc1c(N/N=C(\C#N)C(=O)c2ccc(Cl)cc2)c(=O)n(-c2ccccc2)n1C`, the Potency is 20.6 µM (active).

For `O=C(N/N=C/c1c[nH]c2ccccc12)C1COc2ccccc2O1` (stereo unspecified), the Potency result was “inactive”.

In the case of `O=C1C(=Cc2ccccc2[N+](=O)[O-])Cc2ccccc21`, the Potency entry is “inactive”.

In the case of `COc1ccc(-n2c(O)c(/C=N/NS(=O)(=O)c3ccc(C)cc3)c3ccccc3c2=O)cc1OC`, the Potency is 18.4 µM (active).

Regarding `Cc1cc(/C=C2\SC(=S)N(C)C2=O)c(C)n1-c1ccccc1O`, the Potency was 23.1 µM (active).

Turning to `CC(C)CCNC(=O)c1ccc2c(c1)NC(=O)C(CS(=O)(=O)Cc1cccc(Br)c1)N2` (stereo unspecified), the Potency entry was “inactive”.

In the case of `CCOc1ccccc1NC(=O)Cn1nnc(C(=O)NCc2cccs2)c1N`, the Potency result is “inactive”.

In the case of `O=C(Nc1nc(NC(=O)c2ccco2)n(-c2ccccc2)n1)c1ccccc1`, the Potency entry was “inactive”.

For `COC(=O)c1cccc(NS(=O)(=O)c2ccc(OC)cc2)c1C`, the Potency entry was “inactive”.

For the compound `COc1ccccc1C(=O)Nc1ccc2c(c1)CN(C(=O)CSC)CC2`, the Potency entry is “inactive”.

As for `Cc1cc(/C=C/c2ccnc3ccccc23)ccc1N(C)C`, the Potency was 20.6 µM (active).

The values are drawn from PubChem BioAssay AID651812 (National Center for Advancing Translational Sciences (NCATS), 2012).
